# Data reported in publication PMC6919601, “Identification of Plasmodium dipeptidyl aminopeptidase allosteric inhibitors by high throughput screening” (PLoS ONE, 2019).
# Out of some 110,000 compounds screened, about 230 (0.21%) showed an effect of 50% or more. Only a selection was taken, and strong results are over-represented in it overall.
# Biological target: DPAP1 (Plasmodium falciparum, UniProt Q8IIJ9)
# Test: primary screen, percent inhibition; read by cleavage of a fluorogenic dipeptide substrate; higher = more effect of the substance
# Design: species or system P. falciparum D10 trophozoite lysates; single well
# 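Also: 30 min substrate incubation versus DMSO and 10 µM JCP410 controls.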
# Sequence of DPAP1 (Q8IIJ9 whole entry, looked up): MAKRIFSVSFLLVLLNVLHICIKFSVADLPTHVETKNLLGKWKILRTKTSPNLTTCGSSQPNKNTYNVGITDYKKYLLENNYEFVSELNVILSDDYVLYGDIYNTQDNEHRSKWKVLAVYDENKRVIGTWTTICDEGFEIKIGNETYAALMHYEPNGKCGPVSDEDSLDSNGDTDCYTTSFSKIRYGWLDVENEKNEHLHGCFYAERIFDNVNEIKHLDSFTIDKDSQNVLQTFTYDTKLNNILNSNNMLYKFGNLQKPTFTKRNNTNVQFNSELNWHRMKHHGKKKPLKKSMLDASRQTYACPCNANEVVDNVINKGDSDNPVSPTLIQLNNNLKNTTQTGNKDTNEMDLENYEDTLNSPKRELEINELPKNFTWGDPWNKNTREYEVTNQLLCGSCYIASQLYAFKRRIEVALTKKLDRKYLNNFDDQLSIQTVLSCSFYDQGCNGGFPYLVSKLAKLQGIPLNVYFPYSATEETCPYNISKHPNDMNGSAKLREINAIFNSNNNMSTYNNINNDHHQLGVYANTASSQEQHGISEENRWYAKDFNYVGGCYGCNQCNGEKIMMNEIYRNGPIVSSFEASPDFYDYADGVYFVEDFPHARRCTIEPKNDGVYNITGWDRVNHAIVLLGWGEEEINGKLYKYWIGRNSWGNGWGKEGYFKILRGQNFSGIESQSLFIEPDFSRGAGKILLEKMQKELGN
row,SMILES,% Inhibition @ 10 uM [%]
1,CC1(C)OCCN1C(=O)C(=O)c1c[nH]c2ccccc12,-2.68
2,N#C/C(=C\c1c(Oc2ccccc2Cl)nc2ccccn2c1=O)c1nc2ccccc2[nH]1,-1.86
3,CCOC(=O)N1CCN(c2ccc(/C=C(\C#N)c3nc4ccccc4s3)o2)CC1,4.67
4,CC(=O)Nc1ccc(NC(=O)c2cccc(Cl)c2Cl)cc1,3.74
5,Oc1cc(-c2ccccc2)nc2nc(Cc3ccccc3)nn12,0.795
6,COc1ccc(-c2nc3scc(CCNC(=O)c4cc(OC)c(OC)c(OC)c4)n3n2)cc1,5.49
7,C1=C(c2ccc3c(c2)c2c4n3CCN(Cc3ccccc3)C4CCC2)C2CCN1CC2 (stereo not drawn),70.5
8,N#Cc1ccc(-c2cccnc2)nc1SCC(=O)O,-2.45
9,Brc1ccc(-c2cn3nc(C4CCCCC4)sc3n2)cc1,-2.71
10,CNS(=O)(=O)c1cn(CC(=O)NCc2ccccn2)cc1S(=O)(=O)NC,-7.87
11,O=C1CC(c2ccccc2)NC(=O)N1 (stereo not drawn),-2.86
12,CN1C2CCC1CC(N1CCN(Cc3ccccc3)CC1)C2 (stereo not drawn),-1.5
13,CCOc1ccc(-c2cc(NC(=O)c3noc4c3COc3ccccc3-4)on2)cc1OCC,-1.72
14,CCn1c2ccc(F)cc2c2nnc(S)nc21,32.8
15,Cc1ccc(NS(=O)(=O)c2ccc(NC(=O)COc3ccccc3)cc2)c(C)c1,-4.7
16,Cn1c(=O)c2c(nc(CN3CCc4ccccc4C3)n2CCCc2ccccc2)n(C)c1=O,59.1
17,CCc1ccc2ncc(S(=O)(=O)c3ccccc3)c(N3CCCC3)c2c1,-3.69
18,CN(Cc1ccccc1)Cc1ccc(O)cc1,-1.78
19,COc1ccc(OC)c(CCNC(=O)c2noc3c2COc2ccccc2-3)c1,59.5
20,Sc1nc(-c2ccccc2)cn1-c1ccccc1,37.1
21,CCOC(=O)c1cnn(C(C)(C)C)c1C1CCN(C(=O)OC(C)(C)C)CC1,-2.83
22,Cc1cc(/C=C2/C(=N)N3C(=NC2=O)SN=C3S(=O)(=O)C(C)C)c(C)n1Cc1ccccc1,-7.21
23,Cc1ccnc(NC(=O)c2ccc(-c3ccccc3)s2)c1,4.4
24,Cc1cc(C)c(C#N)c(Cl)n1,1.27
25,O=C(Nc1ccccc1)c1nc2ccccc2s1,5.39
26,COc1ccc(C2C3CCc4cc(OC)ccc4C3=NN2/C(C)=C/C(C)=O)cc1 (stereo not drawn),58.5
27,CSc1ccc(CN2CCN(c3cccc(Cl)c3)CC2)cc1,0.847
